Here are results for 34 compounds from PubChem BioAssay (Tox21).

Each structure is given as a SMILES string. Inconclusive results are not listed. Values without a mark were called inactive. Calls of active or inactive are those of the source. Unless noted, calls follow the shape of the dose curve; as a rule, active = well fitted cell-killing curve with a large enough effect in the repeat runs; inconclusive = weak or mixed curves, or effect the other way; inactive = no such curve, though single readings can be large or run the other way.
% is scaled to controls: 0 for no effect and ±100 for the full control effect.

Sequence of Thyrotropin receptor (Homo sapiens) (P16473 whole entry, looked up): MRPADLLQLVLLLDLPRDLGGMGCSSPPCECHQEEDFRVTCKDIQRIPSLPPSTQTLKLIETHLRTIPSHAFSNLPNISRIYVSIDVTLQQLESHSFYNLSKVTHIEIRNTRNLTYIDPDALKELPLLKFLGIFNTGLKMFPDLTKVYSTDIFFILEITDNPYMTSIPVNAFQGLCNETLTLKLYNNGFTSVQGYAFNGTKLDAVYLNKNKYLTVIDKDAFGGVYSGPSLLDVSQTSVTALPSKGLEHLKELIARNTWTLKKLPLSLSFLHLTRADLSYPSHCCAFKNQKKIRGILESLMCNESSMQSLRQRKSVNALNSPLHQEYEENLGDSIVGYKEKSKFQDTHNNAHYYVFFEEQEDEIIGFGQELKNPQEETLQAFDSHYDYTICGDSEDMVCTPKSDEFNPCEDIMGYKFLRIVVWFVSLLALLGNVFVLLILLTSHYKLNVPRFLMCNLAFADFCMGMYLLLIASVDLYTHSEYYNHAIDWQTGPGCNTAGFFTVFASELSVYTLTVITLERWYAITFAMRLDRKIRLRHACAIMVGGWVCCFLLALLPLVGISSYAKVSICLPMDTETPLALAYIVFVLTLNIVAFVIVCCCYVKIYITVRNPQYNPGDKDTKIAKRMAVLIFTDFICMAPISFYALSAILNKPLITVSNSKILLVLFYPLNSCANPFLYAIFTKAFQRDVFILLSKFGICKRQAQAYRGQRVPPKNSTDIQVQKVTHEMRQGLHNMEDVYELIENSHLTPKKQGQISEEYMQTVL

The target of one experiment is Thyrotropin receptor (Homo sapiens) (UniProt P16473). The experiment is described as follows: qHTS assay to identify small molecule antagonists of the thyroid stimulating hormone receptor (TSHR) signaling pathway (AID 1259385; calls by dose curve; also: nearly all actives have a fitted effect of over 20% in size). The settings on record: TSHR-HEK293 cAMP HTRF, TSH-stimulated antagonist mode; series mostly up to 92.4 µM; activity change, negative = inhibition: at the top concentration. Summed up:
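TSHR-HEK293 cells (800/well) plated 18 h, then compounds with Ro20-1724 and TSH at 1.5 ng/mL final, 30 min at room temperature. cAMP quantified by HTRF (cAMP-d2/anti-cAMP-cryptate, 1 h); 15 concentrations in triplicate.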
For orientation: In qHTS, concentration-response curves come from the screen itself.
Take `O=C1OC(=O)c2c(Br)c(Br)c(Br)c(Br)c21`: the “activity change, negative = inhibition” value is -6.86%. The same measure, in the same setting: as for `CCCCCC`, the figure is 4.32%; as for `CC[C@H]1OC(=O)[C@H](C)[C@@H](O[C@H]2C[C@@](C)(OC)[C@@H](O)[C@H](C)O2)[C@H](C)[C@@H](O[C@@H]2O[C@H](C)C[C@H](N(C)C)[C@H]2O)[C@](C)(O)C[C@@H](C)CN(C)[C@H](C)[C@@H](O)[C@]1(C)O`, -1.39% [at 42.5 µM]; as for `Cc1ccc(Nc2c(F)cccc2Cl)c(CC(=O)O)c1`, 0.889% [at 42.5 µM]. For `c1ccc(CCCc2ccncc2)cc1`, the “activity change, negative = inhibition” value was -2.32%. On to `CC(C)c1ccc(C(=O)N=C(N)N)cc1S(C)(=O)=O`, for which the “activity change, negative = inhibition” value is -0.609% [at 42.5 µM]. On the same count and under the same terms, as for `COC(=O)C1=C(C)NC(C)=C(C(=O)OC(C)(C)CN(C)CCC(c2ccccc2)c2ccccc2)C1c1cccc([N+](=O)[O-])c1` (stereo not drawn), the figure is 7.05% [at 42.5 µM]; as for `Cc1ccc2c(c1[N+](=O)[O-])C(=O)c1ccccc1C2=O`, 1.14% [at 42.5 µM]; as for `Cc1ccc2c(c1)CCCN2`, -0.836%. On the same count and under the same terms, to `COc1ccc(N)c([N+](=O)[O-])c1` belongs -0.669%; to `C1CCCCC1`, -0.361%. On the same count and under the same terms, as for `C1=CCC2CC=CC2C1` (stereo not drawn), the figure is 7.36%; as for `CN1CCCN(C(c2ccccc2)c2ccc(Cl)cc2)CC1` (stereo not drawn), -6.95% [at 42.5 µM]; as for `CC(CN(CCN(CC(C)OCCO)CC(C)OCCO)CC(C)OCCO)OCCO` (stereo not drawn), -1.01%.

Tested on in another experiment: not listed separately
The experiment can be described thus: qHTS assay to identify small molecule agonists of the estrogen receptor alpha (ER-alpha) signaling pathway in the presence of an antagonist - cell viability counter screen (AID 1259386).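 Also: cells exposed to compounds for 22 h at 37 °C before the viability read; nearly all actives have a fitted effect of over 30% in size.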 Also: potency is read from the fitted curve at half-maximal effect. The settings on record: VM7Luc4E2 viability, CellTiter-Fluor fluorescence, 22 h; series mostly up to 92.4 µM; activity change, negative = cytotoxicity: at the top concentration. Summed up: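 Viability counter screen using VM7Luc4E2 (full-length ER-alpha, four ERE-luciferase). The cells were treated with compounds alongside ICI-182,780 10.0nM for 22hr, and live-cell protease fluorescence was quantified with CellTiter-Fluor.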
`CCN(CC)C(=O)/C(C#N)=C/c1cc(O)c(O)c([N+](=O)[O-])c1`: the Potency was 26.6 µM (active).

Turning to `C[C@@H]1C[C@H]2[C@@H]3CCC4=CC(=O)C=C[C@]4(C)[C@@]3(F)[C@@H](O)C[C@]2(C)[C@@]1(O)C(=O)COP(=O)(O)O`, the “activity change, negative = cytotoxicity” value was 2.07%. The same measure, in the same setting: to `O=C(O)CN1C(=O)c2cccc3cccc(c23)C1=O` belongs 2.16% [at 42.5 µM]; to `CC[C@@H](CO)NCCN[C@@H](CC)CO`, 1.64% [at 42.5 µM]; to `CCOC(=O)c1ccc(NC(=O)CN2CCCCC2)cc1`, -3.83% [at 42.5 µM]. On the same count and under the same terms, to `CC(=O)OCC(C)C` belongs 6.42%; to `Cc1cn([C@H]2C[C@H](F)[C@@H](CO)O2)c(=O)[nH]c1=O`, 1.92% [at 42.5 µM]. The same measure, in the same setting: to `O=S(=O)(O)CO` belongs 0.272%; to `COC(=O)Nc1nc2ccc(C(=O)C3CC3)cc2[nH]1`, 2.17% [at 42.5 µM]. `CCCCCCCCCCCSCC(=O)O`: the “activity change, negative = cytotoxicity” value is -3.57%. The same measure, in the same setting: to `CC(C)C(O)C(C)(C)CO` (stereo not drawn) belongs -4.6%. In the case of `Nc1nc(-c2ccc([N+](=O)[O-])cc2)cs1`, the “activity change, negative = cytotoxicity” value was -13.1%. Still for that read-out and setting: as for `CC(C)OC(=O)c1ccccc1C(=O)OC(C)C`, the figure is -0.604%; as for `Cc1ccccc1S(N)(=O)=O`, 1.64%. Still for that read-out and setting: to `COc1cc(S(=O)(=O)Nc2ccccc2)c(OC)cc1N` belongs -1.22%.

Regarding `COC1CCC=CO1` (stereo not drawn), the “activity change, negative = cytotoxicity” value was 0.0652%. The same measure, in the same setting: to `O=C1NC(=O)c2cccc3cccc1c23` belongs -3.17%. Same read-out and setting: as for `c1ccc2sc(SSc3nc4ccccc4s3)nc2c1`, the figure is 9.75% [at 19 µM]; as for `NC(=O)c1ccccc1[N+](=O)[O-]`, 2.01%. On the same count and under the same terms, to `O=C1OC(=O)c2c(Br)c(Br)c(Br)c(Br)c21` belongs -2.32%; to `CCCCCC`, 3.72%. `Cc1ccc(Nc2c(F)cccc2Cl)c(CC(=O)O)c1`: the “activity change, negative = cytotoxicity” value was 3.64% [at 42.5 µM]. Turning to `c1ccc(CCCc2ccncc2)cc1`, the “activity change, negative = cytotoxicity” value is -8.26%.

Regarding `CC(C)c1ccc(C(=O)N=C(N)N)cc1S(C)(=O)=O`, the “activity change, negative = cytotoxicity” value was 1.28% [at 42.5 µM]. Take `COC(=O)C1=C(C)NC(C)=C(C(=O)OC(C)(C)CN(C)CCC(c2ccccc2)c2ccccc2)C1c1cccc([N+](=O)[O-])c1` (stereo not drawn): the “activity change, negative = cytotoxicity” value was -10.6% [at 42.5 µM].

Consider `O=c1[nH]c2cc(C(F)(F)F)c(N3CCOCC3)cc2n(CP(=O)(O)O)c1=O`, for which the “activity change, negative = cytotoxicity” value is 0.585% [at 42.5 µM]. Take `Cc1ccc2c(c1)CCCN2`: the “activity change, negative = cytotoxicity” value was -6.08%. Still for that read-out and setting: as for `C1CCCCC1`, the figure is 1.91%. Turning to `C1=CCC2CC=CC2C1` (stereo not drawn), the “activity change, negative = cytotoxicity” value is 0.177%.
